Results reported in paper PMC4081100, “A DNA-binding-site landscape and regulatory network analysis for NAC transcription factors in Arabidopsis thaliana”.

Target: GST-WRKY1(266-371) (Arabidopsis thaliana, UniProt Q9SI37 266-371)
Assay: universal protein binding microarray (PBM); transcription factors of Arabidopsis thaliana; high values mean tight binding
Conditions: protein: recombinant; tags: GST; dsDNA, one strand shown
Summary of the method: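 GST-tagged NAC-domain, full-length or DNA-binding-domain proteins were induced in cells, with zinc acetate added for zinc-finger proteins. They were purified on glutathione–Sepharose 4B and quantified by A280 or anti-GST western blot. Each was applied at 200 to 500 nM final, in duplicate, to custom all-10-mer Agilent 4 × 180K arrays made double-stranded by primer extension, with gapped and ungapped 8-mers scored. Binding is the normalised enrichment score (E-score).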

Sequence of GST-WRKY1(266-371) (Q9SI37 266-371): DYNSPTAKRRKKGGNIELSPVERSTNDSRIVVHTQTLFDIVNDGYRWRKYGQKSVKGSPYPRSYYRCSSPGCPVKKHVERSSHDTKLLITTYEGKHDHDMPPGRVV

Row | Sequence | binding signal [E-score]
1 | GCGAGTCA | 0.414
2 | ATGAGTCA | 0.427
3 | AGCGGTCA | 0.422
4 | ATGGTCAG | 0.421
5 | AAGACCAG | 0.427
6 | CGAAGACC | 0.436
7 | CCATTGAC | 0.473
8 | CAACGACC | 0.421
9 | TGACCTCA | 0.41
10 | GCGGGTCA | 0.421
11 | GCTCTGAC | 0.403
12 | GGCGGTCA | 0.428
13 | AGTCAGCG | 0.453
14 | GCTGGTCA | 0.452
15 | GCGGTCAA | 0.487
16 | TAGGGTCA | 0.42
17 | GACTGACC | 0.42
18 | CGTGGACC | 0.444
19 | CGGTCAGA | 0.46
20 | CAAGACCG | 0.405

Row | Sequence | binding signal [E-score]
21 | CCTGGTCA | 0.454
22 | CCGCTGAC | 0.414
23 | CAGGGTCA | 0.403
24 | GAGTCAGA | 0.419
25 | GCCTTGAC | 0.457
26 | CGGTCGTC | 0.41
27 | GGTCGTCA | 0.41
28 | GGTCTGAC | 0.441
29 | CCTTGACC | 0.487
30 | TGACCGCA | 0.429
31 | CGGTCCAC | 0.434
32 | GGTCAGAA | 0.444
33 | CGGTCTTC | 0.438
34 | GGGTCAGA | 0.432
35 | CCAGGTCA | 0.408
36 | GACCGGTC | 0.445
37 | ATGACCGG | 0.407
38 | CTCTGACC | 0.458
39 | CGACGACC | 0.439
